The record followed here is PubChem BioAssay (NCI).

About 83,000 compounds went through this panel and 20% of them were active in at least one assay; those are over-represented in the sample as a whole.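 Treatment: one concentration, 48 hours, 96-well format. Scoring: percent growth, with anything below 10 considered active.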 A number with no mark means an inactive call. Active and inactive are the calls of the source.

Among the test systems are NCI-H23 lung; NCI-H226 lung; NCI-H322M lung; HOP-62 NSCLC; NCI-H460 lung; HOP-92 NSCLC; NCI-H522 lung; A549/ATCC NSCLC; 786-0 renal; COLO 205 colon; DU-145 prostate; K-562 leukemia; MALME-3M melanoma; MDA-MB-231 breast; RXF 393 renal; SF-268 CNS; SF-295 CNS; SF-539 CNS; UACC-257 melanoma; M14 melanoma.
Holding throughout (assay): NCI-60 one-dose screen, 48 h (100 = growth as untreated, 0 = no growth, -100 = all killed)
What all share (settings): 10 µM unless noted

For `CCOc1cc2ncc(C#N)c(Nc3ccc(F)c(Cl)c3)c2cc1NC(=O)/C=C/CN(C)C`, the growth in the test with NCI-H23 lung was -28.5% (active); in the test on NCI-H226 lung, -56.5% (active); in the test on NCI-H322M lung it was 0.98% (active); with HOP-62 NSCLC, -27.7% (active); with NCI-H460 lung it was -44% (active); in the test on HOP-92 NSCLC, -30% (active). Further, the growth is -57.5% (active) in the test on NCI-H522 lung; -30.6% (active) in the test with A549/ATCC NSCLC; -68.5% (active) with 786-0 renal; -83.2% (active) in the test on COLO 205 colon; -56.6% (active) with DU-145 prostate; -16.4% (active) in the test on K-562 leukemia. Moreover, the growth was -77.5% (active) in the test with MALME-3M melanoma; -38.8% (active) with MDA-MB-231 breast; -83% (active) in the test with RXF 393 renal; -19.9% (active) in the test with SF-268 CNS; 9.82% (active) with SF-295 CNS; -85.9% (active) in the test on SF-539 CNS. In addition, the growth with UACC-257 melanoma was -63% (active); in the test with M14 melanoma it was -83.1% (active).

Turning to `C[C@@H](Oc1cc(-n2cnc3ccc(CN4CCN(C)CC4)cc32)sc1C(N)=O)c1ccccc1C(F)(F)F`, the growth was 32.9% with NCI-H23 lung; 69.3% in the test on NCI-H226 lung; 63.8% in the test with NCI-H322M lung; 4.73% (active) with HOP-62 NSCLC; 8.47% (active) with NCI-H460 lung; 21.7% in the test with HOP-92 NSCLC. The growth in the test with NCI-H522 lung is -13.5% (active); in the test with A549/ATCC NSCLC, 0.209% (active); in the test with 786-0 renal it was 6.39% (active); with COLO 205 colon, -17.1% (active); in the test with DU-145 prostate it was 2.67% (active); with K-562 leukemia, 6.08% (active). The growth is 21% in the test with MALME-3M melanoma; 27.2% in the test with MDA-MB-231 breast; 16.5% in the test with RXF 393 renal; 31.6% in the test on SF-268 CNS; 32.7% in the test on SF-295 CNS; -22.1% (active) in the test with SF-539 CNS. For the same compound, the growth in the test on UACC-257 melanoma was -25.5% (active); with M14 melanoma, 15.7%.

As to `CNC(=O)c1cc(Oc2cccc3nc(Nc4ccc(Oc5ccccc5)cc4)ccc23)ccn1`, the growth is 78% with NCI-H23 lung; 66% in the test on NCI-H226 lung; 99.9% with NCI-H322M lung; 92% in the test with HOP-62 NSCLC; 61.9% in the test with NCI-H460 lung; 71.2% in the test with HOP-92 NSCLC. For the same compound, the growth was 62.7% in the test with NCI-H522 lung; 58.3% with A549/ATCC NSCLC; 72.5% in the test with 786-0 renal; 46% in the test on COLO 205 colon; 83.4% with DU-145 prostate; 41% with K-562 leukemia. Moreover, the growth is 78.2% in the test with MALME-3M melanoma; 71.6% with MDA-MB-231 breast; 91.3% in the test on RXF 393 renal; 75.4% with SF-268 CNS; 60.2% with SF-295 CNS; 90.8% in the test on SF-539 CNS. For the same compound, the growth in the test with UACC-257 melanoma is 77.2%; in the test on M14 melanoma, 68.6%.

Take `CNC(=O)c1ccccc1Nc1nc(Nc2ccc3c(c2OC)CCC[C@H](N2CCN(CCO)CC2)C3)ncc1Cl`: the growth in the test with NCI-H23 lung is 16.3%; in the test on NCI-H226 lung, 28.6%; in the test on NCI-H322M lung, 5.21% (active); in the test on HOP-62 NSCLC, -48.7% (active); with NCI-H460 lung, 0.445% (active); in the test on HOP-92 NSCLC, -30.7% (active). The growth in the test with NCI-H522 lung was -47.9% (active); with A549/ATCC NSCLC it was -31.7% (active); with 786-0 renal, -66.1% (active); in the test on COLO 205 colon, -64.7% (active); with DU-145 prostate, 18.7%; in the test with K-562 leukemia, -43.9% (active). Moreover, the growth in the test on MALME-3M melanoma is -52.1% (active); with MDA-MB-231 breast, -19.4% (active); with RXF 393 renal, -23.3% (active); in the test with SF-268 CNS it was 17.3%; in the test on SF-295 CNS, -63.7% (active); in the test with SF-539 CNS, -41.7% (active). The values for the growth with UACC-257 melanoma and in the test on M14 melanoma were -75.8% (active) and -69% (active), respectively.

Consider `COc1ccc(Cl)c(Nc2nc3ccccc3nc2NS(=O)(=O)c2cccc(NC(=O)C(C)(C)N)c2)c1`, for which the growth in the test on NCI-H23 lung is 64.5%; in the test on NCI-H226 lung, 71.4%; in the test on NCI-H322M lung, 35.1%; in the test on HOP-62 NSCLC, 39.4%; in the test on NCI-H460 lung, 38%; with HOP-92 NSCLC, -1.2% (active). Further, the growth in the test with NCI-H522 lung is 49%; with A549/ATCC NSCLC, 32.4%; in the test with 786-0 renal, 16.7%; with COLO 205 colon it was 21.8%; in the test on DU-145 prostate it was 62.4%; with K-562 leukemia, 63.3%. Moreover, the growth in the test on MALME-3M melanoma was 69.5%; in the test on MDA-MB-231 breast it was 68.3%; in the test on RXF 393 renal it was -10.2% (active); in the test on SF-268 CNS, 49.8%; in the test with SF-295 CNS it was 12.2%; in the test with SF-539 CNS it was 13.7%. The figures for the growth in the test with UACC-257 melanoma and with M14 melanoma were 56.9% and 51.7%, respectively.

Take `CN1CCC(COc2cnc(-c3cccc(Cn4nc(-c5cccc(C#N)c5)ccc4=O)c3)nc2)CC1`: the growth in the test with NCI-H23 lung is 62.5%; in the test with NCI-H226 lung it was 92.2%; with NCI-H322M lung it was 88.7%; in the test on HOP-62 NSCLC, 45.7%; in the test with NCI-H460 lung, 52.4%; in the test with HOP-92 NSCLC, 72.2%. Also, the growth with NCI-H522 lung was 25.5%; in the test with A549/ATCC NSCLC, 48.1%; in the test with 786-0 renal, 61.9%; with COLO 205 colon, -60.3% (active); with DU-145 prostate, 77.8%; in the test on K-562 leukemia it was 3.04% (active). Besides, the growth is 48.4% with MALME-3M melanoma; 57.3% with MDA-MB-231 breast; 87.7% with RXF 393 renal; 67.2% in the test on SF-268 CNS; 54.5% with SF-295 CNS; 33.5% in the test with SF-539 CNS. Also, the growth was -27.5% (active) in the test on UACC-257 melanoma and 39% in the test on M14 melanoma.

On to `CNC(=O)c1cc(Oc2ccc(NC(=O)Nc3cc(C(C)(C)C)nn3-c3ccc4ncccc4c3)c(F)c2)ccn1`, for which the growth is -49.5% (active) in the test with NCI-H23 lung; -15.9% (active) in the test on NCI-H226 lung; -17.8% (active) in the test with NCI-H322M lung; -41.4% (active) in the test on HOP-62 NSCLC; -40.8% (active) in the test with NCI-H460 lung; -10.8% (active) in the test with HOP-92 NSCLC. Besides, the growth in the test on NCI-H522 lung is -47.7% (active); with A549/ATCC NSCLC it was -16.1% (active); in the test on 786-0 renal it was -16.7% (active); in the test on COLO 205 colon, -78.1% (active); with DU-145 prostate, -22.1% (active); with K-562 leukemia it was -7.14% (active). The growth with MALME-3M melanoma was -59.5% (active); with MDA-MB-231 breast, -9.49% (active); in the test on RXF 393 renal it was -71% (active); in the test on SF-268 CNS, -19.8% (active); in the test with SF-295 CNS, -13.1% (active); with SF-539 CNS it was -66.4% (active). Moreover, the growth was -24.3% (active) in the test on UACC-257 melanoma and -71.4% (active) in the test on M14 melanoma.
